Compound activity (PubChem BioAssay)
Vaccinia Venus = qHTS for Stage-Specific Inhibitors of Vaccinia Orthopoxvirus: Venus Reporter Primary qHTS; Vaccinia virus Venus reporter expression, fluorescence; AID 720580, 2013; actives 0.46% (n = 330,000); Potency, µM (series often up to 36.5 µM), for the others: at the top dose activity change, negative = inhibition, actives largely listed as inhibitors; calls by dose curve; tested in A549 cells; further: nearly all actives have a fitted effect of over 30% in size
Marburg entry inh = qHTS for inhibitors of binding or entry into cells for Marburg Virus | Marburg virus pseudotyped entry inhibition, cell reporter | Potency, µM (titrated, usually from 37.8 µM), for inactives: at the top dose activity change, negative = inhibition, hits mostly inhibitors | actives 1.8% (n = 300,000) | AID 540276, 2011; calls by dose curve; tested in HEK293 cells
Lassa entry inh = qHTS for Inhibitors of binding or entry into cells for Lassa Virus. Lassa virus pseudotype entry inhibition, cell reporter. Potency, µM (titrated, usually from 37.9 µM), inactives show top-dose activity change, negative = inhibition, hits mostly inhibitors. actives 1.2% (n = 300,000). AID 540256, 2011; calls by dose curve; tested in HEK293 cells; further: nearly all actives have a fitted effect of over 50% in size
FMDV antiviral = High Throughput Screening for Foot and Mouth Disease Virus Antivirals | FMDV antiviral cell-based qHTS | Potency, µM (highest dose often 57.9 µM), inactives show top-dose activity change, negative = inhibition, hits mostly inhibitors | actives 1.2% (n = 410,000); calls by dose curve; tested in HEK293T cells; further: read-out not given here; nearly all actives have a fitted effect of over 45% in size
Vaccinia mCherry = qHTS for Stage-Specific Inhibitors of Vaccinia Orthopoxvirus: mCherry Reporter Primary qHTS; actives 0.63% (n = 310,000); Vaccinia virus mCherry reporter infection, fluorescence; AID 720579, 2013; Potency, µM (series often up to 36.5 µM), without a hit: at the top dose activity change, negative = inhibition, most hits filed as inhibitors; calls by dose curve; tested in A549 cells; further: nearly all actives have a fitted effect of over 35% in size
Sm TGR inh = qHTS Assay for the Inhibitors of Schistosoma Mansoni Peroxiredoxins | purified TGR, DTNB reduction, TNB absorbance 405 nm | Potency, µM (top dose mostly 114 µM), without a hit: top-dose activity change, negative = inhibition, usual class: inhibitors | actives 3% (n = 360,000) | AID 485364, 2010; active means well fitted inhibition curve with a large enough effect; inconclusive means small, poorly fitted or top-dose-only effect; inactive means no such curve, though single readings can be large or run the other way; further: nearly all actives have a fitted effect of over 60% in size
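Kinetic colorimetric format: TGR-catalysed, NADPH-driven DTNB reduction monitored via TNB absorbance. Enzyme dispensed at 20 nM; compound exposure 15 min at room temperature before reaction start.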
Starred values were filed as active, the others as inactive; i = inactive; ? = inconclusive; nt = not tested or not shown; [ ] = remark or other dose. The list is not random: actives were taken first. Their share in the collection is about 5.4%. On the % scale 0 is the no-effect control and ±100 the full control effect; potency means the concentration at half of the fitted maximal effect.

SMILES	Vaccinia Venus	Marburg entry inh	Lassa entry inh	FMDV antiviral	Vaccinia mCherry	Sm TGR inh
Cc1ccc(C)c(N2CCN(C(=O)CCS(=O)(=O)c3cccc4nonc34)CC2)c1	-19.4%	0.8%	2.0%	-20.1%	-23.8%	35.5µM*
COc1cc(NC(=O)c2cc(-c3cccnc3)nc3ccc(Br)cc23)cc(OC)c1	-11.6%	?	11.2µM*	?	-2.2%	1.9%
Cc1c(C(=O)N2CCCC2)sc2ncnc(NCCN(C)C)c12	-19.4%	nt	nt	-11.6%	i	nt
CCOC(=O)c1cccc(Nc2nc(-c3cccnc3)nc3ccccc23)c1	22.4µM*	?	?	28.2µM*	nt	5.7%
Cc1nn(Cc2c(F)c(F)c(F)c(F)c2F)c(C)c1NC(=O)c1ccc(COc2ccc(F)cc2)o1	nt	3.66µM*	-21.9%	?	nt	8.5%
CCC(C(=O)OCC(=O)Nc1ccc(Cl)c(S(=O)(=O)N(C)C)c1)c1ccccc1 (stereo unspecified)	-34.5%	11.2µM*	?	?	-18.7%	-13.2%
COc1ccc(NC(=O)c2c(C)oc3ccc(O)c(CN4CCC(C)CC4)c23)cc1	-8.7%	11.2µM*	?	-12.4%	-18.5%	0.4%
Cc1noc2nc(C(=O)O)nc(N3CCCCC3)c12	-4.4%	18.4%[46.1 µM]	1.8%[46.1 µM]	-8.8%	-0.7%	-1.9%
O=C(Cc1cn2ccsc2n1)OCc1nc2ccccc2s1	-5.3%	-1.4%[46.1 µM]	5.1%	-1.9%	nt	3.2%
COc1ccc(C2Nc3ccccc3C(=O)N2c2ccc(F)cc2)cc1COc1ccc(NC(C)=O)cc1 (stereo unspecified)	-5.6%	nt	nt	nt	-19.1%	nt
COc1ccc(OCc2ccc(-c3nc(C#N)c(NCc4cccnc4)o3)o2)cc1	-1.5%	-12.0%[46.1 µM]	7.8%[46.1 µM]	?	-1.7%	-3.5%
COc1ccc(C(=O)C2CCCN(Cc3ccccn3)C2)c(OC)c1 (stereo unspecified)	nt	nt	nt	-1.1%	nt	-13.9%[57.1 µM]
Cc1ccn2c(=O)c(C(=O)NCCc3ccccc3)c(O)nc2c1	7.7%	-21.7%[46.1 µM]	nt	51.6%	-5.6%	5.7%
O=C(CNC(=O)c1sc2ccccc2c1Cl)NCc1cccc(C(F)(F)F)c1	15.8µM*	?	-31.6%[46.1 µM]	8.7%	-25.9%	-1.1%
COc1ccc(-c2nc(CS(=O)CC(=O)NC3CCCC(C)C3C)c(C)o2)cc1OC (stereo unspecified)	nt	nt	nt	-23.5%	nt	12.6µM*
COc1ccc(-c2cn3cc(C(=O)NN)ccc3n2)cc1	?	?	?	29.8%	?	26.0%
Cc1ccc(NC(=O)CCS(=O)(=O)c2cccc3nonc23)c(Br)c1	-20.2%	-8.4%[46.1 µM]	-2.6%	29.2%	-23.8%	31.6µM*
Cc1ccc2c(Cl)cc(Cl)c(OCC(=O)N3CCOCC3)c2n1	nt	nt	nt	-17.2%	nt	-17.7%
CC(CCN1CCc2nc(-c3ccccc3)c(-c3ccccc3)cc2C1)=NOC[C@@H](O)[C@H]1O[C@@H]2OC(C)(C)O[C@H]2[C@@H]1O	nt	25.9%[14.2 µM]	nt	nt	nt	nt
COc1ccccc1C(=O)Nc1nnc(SCc2cc(=O)c3ccccc3[nH]2)s1	-16.6%	nt	-29.2%[46.1 µM]	22.4µM*	-23.2%	-0.8%
CCc1ccc(NC(=O)CCn2c(-c3ccc(OC)cc3)cc(C(C)=O)c2C)cc1	-10.0%	nt	-8.8%[46.1 µM]	-23.6%	-18.5%	5.9%
COc1ccc(N2C(=O)/C(=C/C=C/c3ccccc3[N+](=O)[O-])C(=O)NC2=S)cc1	6.9%	13.7%[46.1 µM]	-18.1%	22.4µM*	9.2%	44.7µM*
Cc1cnc2c(C)cccc2c1C	1.8%	nt	nt	nt	-8.2%	nt
Cc1cc(C)c2c(n1)nn1c(C)c(CCC(=O)Nc3ccc(C)c(Cl)c3)c(C)nc21	?	11.3%[46.1 µM]	16.5%[46.1 µM]	-10.0%	-19.0%	-12.0%
O=C(O)CCc1ccc(-c2cccs2)n1NC(=O)c1ccco1	-14.0%	12.2%[46.1 µM]	-5.7%	-21.9%	nt	?
SMILES	Vaccinia Venus	Marburg entry inh	Lassa entry inh	FMDV antiviral	Vaccinia mCherry	Sm TGR inh
CN=c1scc(C)n1/N=C/c1ccc(O)c(O)c1O	7.0%	?	1.5%	-23.9%	-14.0%	22.4µM*
COc1ccc(N2C(=O)/C(=C/c3cccs3)C(=O)NC2=S)cc1	52.7%[7.34 µM]	16.2%[46.1 µM]	2.8%	25.1µM*	18.9%[7.34 µM]	35.5µM*
Cn1c(=N)n(CC(=O)c2ccc(Br)cc2)c2ccccc21	-25.2%	?	10µM*	-9.0%	i	nt
COc1cc(-c2noc(C)c2C#CC2(O)CCCCC2)cc(OC)c1OC	-15.6%	nt	nt	-19.8%	-9.3%	?
Cc1ccccc1OCc1nc(-c2cccnc2)no1	-10.9%	5.8%[46.1 µM]	12.0%[46.1 µM]	6.6%	-14.3%	39.8µM*
COCCn1c(C)cc(C(=O)COC(=O)c2cc3c(s2)CCC3)c1C	-7.0%	20.8%[46.1 µM]	11.5%	51.2%	-7.2%	-27.7%
COc1ccc(C(=O)c2nc3ccccc3n2C(C)C)cc1	nt	nt	nt	0.3%	nt	31.6µM*
CN(C)CCCNc1nc(-c2ccccc2)nc2ccccc12	-16.3%	12.6µM*	-12.9%[46.1 µM]	-15.3%	i	1.9%
O=C(CSc1cccc2cccnc12)N1CCCC1	11.2µM*	?	?	?	11.2µM*	2.0%
COc1ccc(C(=O)C2CCCN(Cc3c(C)[nH]c4ccccc34)C2)c(OC)c1 (stereo unspecified)	nt	nt	nt	nt	nt	35.5µM*
Cc1ccc(C2(c3ccc(C)cc3)CC2C(=O)NC(C)C)cc1 (stereo unspecified)	-6.8%	12.6µM*	-3.2%[46.1 µM]	-13.0%	i	-10.7%
Cc1ccc(NC(=O)Nc2ccc3c(c2)nc(C)n3C)cc1	-23.5%	11.2µM*	?	5.7%	i	11.0%
Cc1c(C(=O)NCc2ccc(F)cc2)oc2ccc(S(=O)(=O)N3CCOCC3)cc12	-12.5%	?	nt	?	-18.7%	6.9%
CC(=O)c1c(C)[nH]c(C(=O)Nc2ccc(Cl)c(S(=O)(=O)N(C)C)c2)c1C	-13.4%	nt	nt	33.1%	-6.6%	3.7%
S=C(Nc1ccccc1)Nc1cccc(Cl)c1Cl	nt	nt	nt	22.2%	nt	nt
Cc1ccc(CSc2nc3ccccc3cc2C=O)cc1	?	?	?	?	nt	9.5%
CCCCc1nn2c(=O)cc(COC(=O)CNC(=O)c3ccccc3C)nc2s1	-13.4%	nt	21.4%[46.1 µM]	13.7%	-7.9%	10.6%
Cc1nc2sccn2c1CN1Cc2ccccc2OC(c2ccccc2F)C1 (stereo unspecified)	-0.1%	nt	nt	-20.2%	-6.4%	nt
c1ccc2c(Cn3ccnc3)c[nH]c2c1	nt	-3.7%	-3.1%	-4.7%	nt	-3.5%
O=C(Nc1nnc(SCc2cc(=O)c3ccccc3[nH]2)s1)c1ccccc1	-9.3%	nt	18.6%[46.1 µM]	?	-8.2%	-0.1%
COc1ccc(C2(CNC(=O)/C=C\c3ccco3)CCCC2)cc1OC	nt	16.8%	10.1%	-28.9%	nt	3.16µM*
